Our source for the inhibition values is PubChem BioAssay.

Active and inactive are the calls of the source. How the calls were made is not given here.

A short description of this test: inhibition of Brca1/Bard1 split-luciferase complementation, confirmation, counter-screen for Mdm2/MdmX interaction inhibitor project, luminescence, single concentration (AID 504668). To be noted: Brca1/Bard1 bimolecular luciferase complementation counterscreen, at 8 µM, stronger effect = higher value.
Turning to `CCN(CC)C(=O)N1c2ccccc2C=Cc2ccccc21`, the inhibition (in general, the share of the control response that was lost under treatment) was 33.7% (active).
The same measure for `O=c1cc(CSc2ccc(Cl)cc2)nc(-c2ccccn2)[nH]1`: 30.5% (active); for `O=C(CCl)N1N=C(c2ccco2)CC1c1ccco1` (stereo not given): 31.2% (active); for `CC(=O)/C(C#N)=C1\NC(=O)C(Cc2ccccc2Cl)S1` (stereo not given): 30.1% (active).
On to `O=C(Oc1ccnc2cc(Cl)ccc12)N1CCCCCC1`, for which the inhibition is 30% (active).
The same measure for `O=C(CCl)Nc1cccc(S(=O)(=O)NC2=NCCCCC2)c1`: 35.8% (active).
As for `COc1cc([N+](=O)[O-])cc(/C=N/NC(=O)c2ccc(NC(=O)c3ccc(C)cc3)cc2)c1O`, the inhibition was 33.2% (active).
As to `COc1ccc([C@@H]2[C@@H]3C(=O)N(C(C)(C)C)C(=O)[C@@H]3[C@]3(CC(C)C)C(=O)N(c4ccc(C(F)(F)F)cc4)C(=O)N23)cc1`, the inhibition was 35% (active).
On to `C/C(=N\NC(=O)c1nnn(-c2nonc2N)c1CN(C)c1ccccc1)c1ccccc1O`, for which the inhibition was 30.5% (active).
For `O=C(Nc1c2ccccc2nc2ccccc12)C(Cl)(Cl)Cl`, the inhibition was 33.7% (active).
For the molecule `Cc1cc(C2CCCCC2)n(O)c(=O)c1`, the inhibition is 32.2% (active).
For the molecule `CCOc1ccc2[nH]c3c(N4CCc5ccccc5C4)ncnc3c2c1`, the inhibition is 35.8% (active).
Turning to `Oc1ccc(CNc2ccc(F)cc2)c2cccnc12`, the inhibition was 36% (active).
The same measure for `O=C(CCl)Nc1cn(-c2ccccc2)nc1-c1ccc(F)cc1`: 32.9% (active); for `Oc1ccc(Br)cc1CNc1cccc2cccnc12`: 25.6% (active); for `CCCCCCCCCCC[N+](C)(C)CC/C=C1/c2ccccc2Sc2ccc(Cl)cc21`: 28.6% (active).
For `CCCCCCCCCCOC(=O)Cn1c(COc2cccc(C)c2)[n+](C)c2ccccc21`, the inhibition is 24.9% (active).
The same measure for `Cc1ccc(-n2c(-c3ccccc3)c[n+]3c2CCc2ccccc2-3)c(C)c1`: 26.4% (active); for `O=[N+]([O-])c1ccc(N=Nc2ccc(O)cc2O)cc1`: 29.5% (active); for `CC[C@@H](C(=O)[C@@H](C)[C@@H](O)[C@H](C)CCc1ccc(C)c(O)c1C(=O)O)[C@H]1O[C@](CC)([C@H]2CC[C@](O)(CC)[C@H](C)O2)C[C@@H]1C`: 35.2% (active).
Consider `Clc1ccc(C2=Nn3c(nnc3-c3n[nH]c4c3CCC4)SC2)cc1Cl`, for which the inhibition was 34% (active).
The same measure for `C=CCSc1nsc(NC(=O)Nc2ccc(F)cc2)n1`: 28% (active); for `Cc1cc(NC(=O)c2ccc(F)cc2F)n(-c2nc3ccccc3[nH]2)n1`: 29.6% (active); for `COc1cccc(/C=N/Nc2ncnc(Cl)c2N)c1O`: 30.7% (active).
For the molecule `N#Cc1c(-c2ccccc2)c(-c2ccccc2)nn(CC(=O)NNC(=O)Nc2ccc(Cl)c(Cl)c2)c1=O`, the inhibition was 35.9% (active).
As to `Cc1ccc(-c2cnc(C3CC3)o2)cc1S(=O)(=O)Nc1ccccc1`, the inhibition was 33.6% (active).
`CCN(C[C@H]1N[C@@](CC)(C(=O)OC)[C@H]2C(=O)N(Cc3ccccc3)C(=O)[C@@H]12)S(=O)(=O)c1ccc(-c2ccccc2)cc1`: the inhibition was 34% (active).
On to `O=C1c2cccc3c([N+](=O)[O-])ccc(c23)C(=O)N1c1nccs1`, for which the inhibition was 27% (active).
The same measure for `O=c1c2cc(Br)ccc2nc(-c2cccc(C(F)(F)F)c2)n1O`: 29.9% (active); for `COc1cccc(Nc2nc(NCCO)c3ccccc3n2)c1`: 27.7% (active); for `COc1cc(OC)cc(C(=O)Oc2c(CN3CCOCC3)cc(Cl)c3cccnc23)c1`: 33.8% (active).
With `CCOC(=O)c1c(-c2ccccc2)oc2ccc(OCC(O)CNCCN(C)C)cc12` (stereo not given), the inhibition is 35.1% (active).
As to `CCOC(=O)c1cccc2c1-c1ccccc1/C2=N/O`, the inhibition is 30.6% (active).
In the case of `CCN(CC)CCNC(=O)c1ccc(NC(=O)c2cn(-c3ccc(F)cc3)nc2-c2cccc(OC)c2)cc1`, the inhibition is 27.9% (active).
The same measure for `CCN(CC)CCCN=C1N[C@@H](c2cccc(C(F)(F)F)c2)C(C(=O)OC)=C(C)N1CC`: 30.4% (active); for `CC(NC(=O)CN(c1cccc(C(F)(F)F)c1)S(=O)(=O)c1ccc(Cl)c([N+](=O)[O-])c1)c1ccccc1` (stereo not given): 35.1% (active).
On to `Cc1oc2c(Cl)c(Cl)c(O)c(CN(C)C)c2c1C(=O)c1ccc(Cl)cc1`, for which the inhibition is 26.8% (active).
For `COc1cc2c(ccc3cc(OC)c(OC)c(O)c32)cc1O`, the inhibition was 31.4% (active).
On to `N=c1c(C(=O)NC2CCCCC2)cc2c(=O)n3ccccc3nc2n1Cc1ccco1`, for which the inhibition was 33.2% (active).
For `Cc1noc(-c2ccc(C(F)(F)F)cc2)c1NC(=O)Nc1ccc(Cl)cc1`, the inhibition was 24.2% (active).
